AmpC inh detg: blocks E. coli AmpC beta-lactamase in detergent assay. P00811. AmpC hydrolysis of nitrocefin, absorbance 480 nm, 0.01% Triton. Potency, µM (series often up to 114 µM), without a hit: top-dose activity change, negative = inhibition, actives largely listed as inhibitors. 370,000 tested, 0.041% active. AID 485294;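 note: 0% = no-compound wells and -100% = no-enzyme wells; nearly all actives have a fitted effect of over 25% in size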
Target sequence (P00811 whole entry, looked up): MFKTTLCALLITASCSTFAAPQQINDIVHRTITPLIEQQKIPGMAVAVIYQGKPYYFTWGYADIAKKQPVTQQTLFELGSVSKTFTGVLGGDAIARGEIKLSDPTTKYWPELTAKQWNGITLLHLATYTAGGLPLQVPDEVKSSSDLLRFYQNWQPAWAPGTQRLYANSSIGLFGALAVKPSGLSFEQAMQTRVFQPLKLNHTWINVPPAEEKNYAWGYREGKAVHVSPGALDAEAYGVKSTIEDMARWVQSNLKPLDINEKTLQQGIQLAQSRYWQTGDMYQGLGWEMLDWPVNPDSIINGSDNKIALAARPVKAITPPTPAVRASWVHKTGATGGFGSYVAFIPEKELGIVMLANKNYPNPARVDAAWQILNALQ
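AmpC (5.3 nM in the dispensed reagent) in 20 mM phosphate pH 7.0 with 0.01% (detergent screen) or 0.0001% Triton X-100 was preincubated with compounds for 15 min at room temperature. Nitrocefin was then added from an 800 uM solution, and hydrolysis was followed at 480 nm.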
Pf growth 96h: inhibits malaria parasite growth, 96 h; P. falciparum luciferase reporter growth, 96 h; Potency, µM (series often up to 28.7 µM), inactives show at the highest dose activity change, negative = inhibition, usual class: inhibitors; 320,000 tested, 6.9% active; note: % is set by controls: 0 for no effect and ±100 for the full control effect
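Readout is luminescence from an integrated firefly luciferase in P. falciparum. Red cells, 2% hematocrit and 0.05% parasitemia final, were cultured with compound through two parasite generations (96 hours) at 37 C, 5% CO2.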
Pf growth 48h: P. falciparum growth inhibition at 48 hours (one generation); P. falciparum luciferase growth in erythrocytes, 48 h; 310,000 tested, 5.9% active; Potency, µM (titrated, usually from 28.7 µM), for the others: at the top dose activity change, negative = inhibition, hits mostly inhibitors; note: % is set by controls: 0 for no effect and ±100 for the full control effect
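Cell-based growth assay: transgenic P. falciparum expressing firefly luciferase, cultured in red cells within RPMI 1640 containing 0.5% w/v Albumax, 24 mM bicarbonate and gentamycin. A drop in luciferase activity indicates inhibition.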
AmpC inh no detg: inhibitors of E. coli AmpC beta-lactamase without detergent; AmpC nitrocefin hydrolysis, absorbance 480 nm, 0.0001% Triton; Potency, µM (highest dose often 57.1 µM), for the others: at the top dose activity change, negative = inhibition, hits mostly inhibitors; 330,000 tested, 0.52% active;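 note: plate controls were no compound for no effect and no enzyme for full effect; nearly all actives have a fitted effect of over 20% in size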
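AmpC (5.3 nM in the dispensed reagent) in 20 mM phosphate pH 7.0 with 0.01% (detergent screen) or 0.0001% Triton X-100 was preincubated with compounds for 15 min at room temperature. Nitrocefin was then added from an 800 uM solution, and hydrolysis was followed at 480 nm.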
SARS PLP yeast: SARS-CoV PLP inhibition in yeast. AID 485353. 330,000 tested, 0.19% active. Potency, µM (top dose mostly 32.9 µM), for inactives: top-dose activity, positive = growth rescue, actives largely listed as activators. S. cerevisiae expressing SARS-CoV PLpro, growth rescue; calls by dose curve; note: 0% is about no effect; nearly all actives have a fitted effect of over 55% in size
Sm TGR inh: S. mansoni TGR enzyme inhibition; 360,000 tested, 3% active; Q962Y6; purified TGR, DTNB reduction, TNB absorbance 405 nm; AID 485364; Potency, µM (top dose mostly 114 µM), for inactives: at the highest dose activity change, negative = inhibition, usual class: inhibitors; note: % is set by controls: 0 for no effect and ±100 for the full control effect; nearly all actives have a fitted effect of over 60% in size
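First, TGR (20 nM dispensed) and NADPH were mixed with compound. Second, a 15 min room-temperature incubation followed. Third, further NADPH and then DTNB were added to start the reaction. Finally, TNB absorbance was monitored kinetically.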
* = called active by the depositor; ? = inconclusive; nt = no result given. Compounds with a hit are over-represented: about 12% of the library has one in this group of screens. Unless noted, calls come from the whole dose curve; as a rule, active = well fitted curve in the direction sought with a large enough effect; inconclusive = small, poorly fitted or top-dose-only effect, or another doubt; inactive = no such curve, though single readings can be large; an effect the other way counts as inactive or inconclusive. Potency is the fitted concentration of half-maximal effect.

SMILES | AmpC inh detg | Pf growth 96h | Pf growth 48h | AmpC inh no detg | SARS PLP yeast | Sm TGR inh
CC(C)CNc1nc(N)c([N+](=O)[O-])c(N2CCCCCC2)n1 | -1% | 10µM* | ? | -23% | -2% | -1%
COc1ccc(C)cc1S(=O)(=O)N(CC(=O)NC1CCCC1)c1ccc(F)cc1 | 5% | 9.3µM* | 41% | -5% | ? | -23%
Cc1ccc(CNS(=O)(=O)c2cc3c(cc2C)NC(=O)CO3)cc1 | -5% | 4.1µM* | ? | -11% | -2% | -16%
COc1ccc(N2CCN(S(=O)(=O)CC34CCC(CC3=O)C4(C)C)CC2)cc1 (configuration not stated) | -10% | ? | -15% | 47% | 2% | 31%
CCSc1nc2c(c(=O)n1-c1ccc(F)cc1)SCC2 | -1% | 2.9µM* | ? | -6% | -1% | 4%
O=C(Nc1cccc(-c2cn3ccccc3n2)c1)c1ccccc1 | -13% | 53% | ? | -42% | -17% | 0%
C[C@H](NC(=O)c1nc[nH]c1C(=O)N1CCc2ccccc2C1)C(=O)OCc1ccccc1 | 3% | 22% | 39% | 63% | -1% | -8%
CC1Cc2ccccc2N1C(=O)c1ccc2nccnc2c1 (configuration not stated) | 3% | ? | 2% | 12% | -7% | 0%

Screens from PubChem.
